Screening results as filed in PubChem.
Lassa entry inh: inhibitors of Lassa virus binding or cell entry | Potency, µM (doses to about 37.9 µM), for the others: top-dose activity change, negative = inhibition, hits mostly inhibitors | Lassa virus pseudotype entry inhibition, cell reporter | hit rate 1.2% among 300,000 | AID 540256; calls by dose curve; tested in HEK293 cells; note: potency is the fitted concentration of half-maximal effect; nearly all actives have a fitted effect of over 50% in size
MARV entry inh: inhibitors of Marburg virus binding or cell entry | Marburg virus pseudotyped entry inhibition, cell reporter | Potency, µM (titrated, usually from 37.8 µM), inactives show at the top dose activity change, negative = inhibition, actives largely listed as inhibitors | hit rate 1.8% among 300,000 | AID 540276; calls by dose curve; tested in HEK293 cells; note: potency is the fitted concentration of half-maximal effect
HCMV antiviral: inhibitors of human cytomegalovirus | HFF cells, HCMV-luciferase reporter, 72 h; hits give low values | activity change, negative = inhibition, % at 57.5 µM | AID 1259415 | hit rate 4.5% among 410,000; in the data active = activity change below about -60%; inconclusive = no clear call, values can overlap the other calls; inactive = above about -39%
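Luciferase read-out from HCMV-luciferase-infected HFFs (MOI 1 PFU/cell) 72 h post infection at 37C; compounds added after 16 h cell attachment; activity normalized between buffer-only basal and Salinomycin (10uM) inhibitor controls.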
HCV inh: HCV inhibition; Huh7.5.1 HCVcc-Cre infection, luciferase reporter, 44 h; Potency, µM (doses to about 41.8 µM), for inactives: top-dose activity change, negative = inhibition, actives largely listed as inhibitors; hit rate 3.4% among 340,000; active = well fitted inhibition curve with a large enough effect; inconclusive = small, poorly fitted or top-dose-only effect, or another doubt; inactive = no such curve, though single readings can be large or run the other way; note: potency is the fitted concentration of half-maximal effect
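Luciferase read-out (15 sec integration) after a 15 min room-temperature substrate step quantifies HCVcc-Cre infection. Cells, 1,000 per well, had compound added 4 h post-plating, then virus at ~0.5 moi, and were cultured 44 h.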
FMDV antiviral: antivirals against foot and mouth disease virus | Potency, µM (top dose mostly 57.9 µM), for the others: at the top dose activity change, negative = inhibition, hits mostly inhibitors | FMDV antiviral cell-based qHTS | AID 1159524 | hit rate 1.2% among 410,000; calls by dose curve; tested in HEK293T cells; note: read-out not given here; potency is the fitted concentration of half-maximal effect; nearly all actives have a fitted effect of over 45% in size
* = called active by the depositor; ? = inconclusive; . = no result given; ! = not active in a repeat; [ ] = dose if it differs, or a comment. Only some compounds are listed: those with a hit (about 7.9% of all), similar ones and a draw of the others. % is set by controls: 0 for no effect and ±100 for the full control effect.

SMILES	Lassa entry inh	MARV entry inh	HCMV antiviral	HCV inh	FMDV antiviral
Cc1cccc(CSc2nc(N)c(C#N)c(-c3cccs3)c2C#N)c1	-21%	?	-35	11µM*	?
CCCCOc1cc(C(=O)NCCN(CC)CC)c2ccccc2n1	13µM*	10µM*	-27	3%[8.37 µM]	0%
O=C(c1ccccc1)c1coc2ccc(O)c(Cl)c12	-10%[14.3 µM]	-7%	28	.	0%
CCc1ccc(/C=C/C(=O)c2c(C)cc(C)[nH]c2=O)cc1	?	?	-95*	?	28µM*
Cc1oc(-c2ccccc2F)nc1CS(=O)(=O)CC(=O)NCCc1ccc(Cl)cc1	3%[46.1 µM]	-11%[46.1 µM]	-24	.	-18%
C=CCOc1cccn2c(N(C=O)Cc3ccccc3)c(CC)nc12	.	.	-17	.	-15%
O=C(NCCc1c[nH]c2ccccc12)/C(=C/c1ccco1)NC(=O)c1ccco1	10%	?	8	10%	-21%
CC1=C(C(N)=O)C(c2ccc(C(C)C)cc2)n2nc(SCc3ccccc3)nc2N1 (configuration not stated)	?	26%[46.1 µM]	3	.	-6%
O=C(Nc1cccc(Cl)c1)Nc1cccc(C(=O)O)c1	?	?	61	14%	14µM*
COc1ccc(C)c2sc(N(CCCN(C)C)C(=O)c3ccc4c(c3)OCCO4)nc12	10µM*	?	-11	?	-17%
O=C(CCn1nc(-c2ccc(Cl)cc2)c2ccccc2c1=O)Nc1ccc(OC(F)(F)F)cc1	2%[46.1 µM]	-2%[46.1 µM]	-9	.	-17%
Cc1ccc(Cc2cnc(NC(=O)c3ccco3)s2)cc1	?	?	1	?	.
CC(C)(C)OC(=O)N1Cc2ccccc2C[C@H]1C(=O)NC1CCCC1	-15%	?	25	9%	-10%
CCCCn1c(-c2nonc2NC(=O)c2ccccc2Cl)nc2ccccc21	.	.	-77*	2%	?
CCOc1ccc(NS(=O)(=O)c2ccc3c(c2)N(C(C)=O)CC3)cc1	-25%	?	-36	10%	-12%
CC(=O)OC[C@@H]1CN(Cc2ccccc2)C[C@H](n2cnc3c(NC4CCC4)ncnc32)O1	.	.	-23	.	-8%
O=C(NC(CC(=O)N1CCN(c2ccccc2O)CC1)c1ccccc1)c1ccccc1Cl (configuration not stated)	8%	?	70	?	-27%
COc1cc(NC(=O)CCn2cnc3ccccc3c2=O)cc(OC)c1	18%[46.1 µM]	.	17	.	-14%
COc1ccccc1NC(=O)C1=C(C)Nc2nc(CCCO)nn2C1c1cccc(O)c1 (configuration not stated)	-6%[46.1 µM]	0%[46.1 µM]	14	.	?
C[C@@H]1CN([C@@H](C)CO)C(=O)CCCn2nncc2CO[C@@H]1CN(C)C(=O)CCC(F)(F)F	.	.	14	.	0%
CCCCCN(C(=O)CCC(=O)OCc1ccc(Cl)cc1Cl)c1c(N)n(CCCC)c(=O)[nH]c1=O	?	2.5µM*	-9	?	-28%
O=C(Cn1c(=O)n(-c2ccccc2)c(=O)c2c3c(sc21)CCCC3)Nc1cccc(F)c1	4%[46.1 µM]	11%[46.1 µM]	-2	.	-19%
CC(C)(C)c1ccc(S(=O)(=O)N2CCN(CC(O)CN3CCOCC3)CC2)cc1 (configuration not stated)	-4%	-6%	-32	2%	-11%
O=C(Nc1ccc(Cc2ccncc2)cc1)c1ccc(S(=O)(=O)N2CCCC2)cc1	?	?	-87*	5µM*	16µM*
COc1ccc(N(C(=O)CNS(=O)(=O)c2ccccc2)C(C(=O)NCc2ccco2)C(C)C)cc1 (configuration not stated)	-10%[46.1 µM]	-17%[46.1 µM]	16	9%	-18%
COc1ccccc1NS(=O)(=O)c1cc(NC(=O)CCC2CCCC2)ccc1N1CCOCC1	.	.	-104*	10%	26%
CNC(=O)Oc1ccc2c(c1)[C@]1(C)CCN(C)[C@@H]1N2C	-7%	0.28µM*!	-18	1%[8.37 µM]	0%
CCCCOc1ccc(C(C)NC(=O)CCS(=O)(=O)Cc2ccccc2F)cc1 (configuration not stated)	8%	-17%	-66*	-2%	-14%
Cn1nc([N+](=O)[O-])c(C(C#N)c2ccccn2)c(Cl)c1=O (configuration not stated)	.	.	-97*	?	32µM*
O=C(NC1CCN(c2ncccn2)CC1)c1ccccc1Cl	.	.	22	9%	11%
